# Bioassay records as filed in PubChem.
# IDH1 R132H inh: inhibitors of human mutant IDH1 R132H; O75874; IDH1-R132H enzyme, NADPH consumption, diaphorase/resazurin fluorescence; Potency, µM (top dose mostly 76.6 µM), without a hit: top-dose activity change, negative = inhibition, usual class: inhibitors; 0.093% of 390,000 active; note: potency is the fitted concentration of half-maximal effect; % is set by controls: 0 for no effect and ±100 for the full control effect; nearly all actives have a fitted effect of over 65% in size
# Target sequence (O75874 whole entry R132H, stated change not applied): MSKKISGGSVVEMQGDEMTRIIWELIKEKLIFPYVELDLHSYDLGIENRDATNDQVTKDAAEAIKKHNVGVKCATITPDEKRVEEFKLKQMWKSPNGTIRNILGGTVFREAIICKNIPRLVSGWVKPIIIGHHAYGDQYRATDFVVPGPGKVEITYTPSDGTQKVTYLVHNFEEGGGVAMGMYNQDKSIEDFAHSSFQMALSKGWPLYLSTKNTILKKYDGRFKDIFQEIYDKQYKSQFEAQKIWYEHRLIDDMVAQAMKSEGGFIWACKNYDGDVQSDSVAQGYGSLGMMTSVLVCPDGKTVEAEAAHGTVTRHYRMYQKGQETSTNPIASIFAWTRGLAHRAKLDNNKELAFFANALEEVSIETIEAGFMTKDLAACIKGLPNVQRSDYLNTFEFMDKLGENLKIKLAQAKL
#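 IDH1-R132H (0.5 ug/mL) preincubated 30 min with compound, then NADPH (0.016 mM) and alpha-KG (2 mM) added; 80 min at RT, pH 7.5. Remaining NADPH coupled via diaphorase/resazurin to fluorescence (540/590 nm); concentration-response curves normalized to no-enzyme control.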
# ATXN2 expr inh: inhibitors of ATXN2 expression; Potency, µM (titrated, usually from 57 µM), for inactives: at the highest dose activity change, negative = inhibition, usual class: inhibitors; 0.72% of 360,000 active; HEK-293 ATXN2-luciferase reporter, luminescence, 24 h; note: potency is the fitted concentration of half-maximal effect; % is set by controls: 0 for no effect and ±100 for the full control effect; nearly all actives have a fitted effect of over 55% in size
#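 qHTS (up to 57 uM final) was run with 24 h compound exposure of reporter cells at 37 °C. Each well was multiplexed: SteadyGlo luminescence measured ATXN2-luciferase expression after a fluorogenic Gly-Phe-AFC viability readout (25 uM final).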
# LDHA block: LDHA (human) enzyme inhibition. P00338. purified LDHA, NADH/diaphorase-resazurin fluorescence; stronger effect = lower value. activity change, % (values are at about 110 or 230 µM). 0.15% of 480,000 active. AID 1347041; in the data active = activity change below about -30%; inconclusive = mostly about -25% to -30%;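 note: plate controls were DMSO wells for no effect and wells without enzyme for full effect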
#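 Human LDH5 at 2 nM final in Tris HCl pH 7.4 with 0.06 mM NADH and 0.2 mM pyruvate, reacted 5 minutes at room temperature. Remaining NADH coupled via diaphorase/resazurin; resorufin fluorescence read at 0 and 20 minutes, normalized to enzyme-free and DMSO wells.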
# S2 tox: cell viability loss in ATXN counter-screen; S2 cells (HEK-293 line with an ATXN2-luciferase reporter) viability, CellTiter-Fluor protease fluorescence, 24 h; Potency, µM (highest dose often 56.7 µM), usual class: cytotoxic; 0.49% of 400,000 active; AID 651635; note: potency is the fitted concentration of half-maximal effect; nearly all actives have a fitted effect of over 40% in size
# HepG2 viability: kills HepG2 cells in TGF-b inhibitor counter-screen. HepG2 CAGA-GFP viability, ATP luminescence, 18 h. 0.76% of 410,000 active. Potency, µM (titrated, usually from 46.1 µM), for inactives: top-dose activity change, negative = cytotoxicity, actives largely listed as cytotoxic; note: potency is the fitted concentration of half-maximal effect
#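 HepG2 CAGA-GFP cells (1000/well, DMEM with 1% FBS) received compound, then TGF-beta at 500 pg/mL final, and were incubated 18 hours at 37 degrees C. Viability was read by CellTiter-Glo luminescence. Media-only wells were set as complete cell-killing and DMSO as no toxicity.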
# TGFb inhibitor: blocks TGF-b signaling; HepG2 CAGA-GFP TGF-b/SMAD3 reporter, GFP fluorescence, 18 h; TGF-beta stimulated, 500 pg/mL final; Potency, µM (series often up to 46.1 µM), inactives show at the highest dose activity, negative = inhibition, hits mostly inhibitors; 1.2% of 410,000 active; AID 588855; note: potency is the fitted concentration of half-maximal effect; % is set by controls: 0 for no effect and ±100 for the full control effect; nearly all actives have a fitted effect of over 65% in size
#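 Inhibition was scored as loss of TGF-beta-induced (500 pg/mL final, 18 hours, 37 degrees C) GFP in HEPG2 cells carrying a CAGA-GFP reporter, in DMEM with 1% FBS. Well GFP was summed per cell; Activity was normalised to unstimulated and stimulated DMSO wells, then concentration-response fitting.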
# * hit, by the source's call; i = inactive; ? = inconclusive; . = no result given; [ ] = remark or other dose. Shown are actives, neighbours in structure and some others; about 2.2% of the full set was active somewhere. Unless noted, calls come from the whole dose curve; as a rule, active = well fitted curve in the direction sought with a large enough effect; inconclusive = small, poorly fitted or top-dose-only effect, or another doubt; inactive = no such curve, though single readings can be large; an effect the other way counts as inactive or inconclusive.
SMILES,IDH1 R132H inh,ATXN2 expr inh,LDHA block,S2 tox,HepG2 viability,TGFb inhibitor
COc1cccc(Nc2nc(C(N)Cc3ccc(Cl)cc3)cs2)n1 (configuration not stated),.,25µM*,-15,32µM*,-73%,?
CC(O)(c1cccc(F)c1)c1nc(-c2csc3ccccc23)cs1 (configuration not stated),.,0%,-5,?,-66%,13µM*
CCOc1ccccc1NC(=O)Nc1ccc2nc(N3CCN(C)CC3)cc(C)c2c1,1%,?,3,.,7.9µM*,?
O=c1cc2oc3cc(O)c(O)cc3c(-c3ccccc3O)c-2cc1O,-4%,.,4,i,-23%,16%
OCCN(CCO)c1ccc2ccccc2c1,-8%,7%[11.3 µM],1,i,-6%,-8%
Cc1ccc(NC(=O)CN2C(=O)S/C(=C\c3cc(Cl)c(OCC(=O)O)c(Cl)c3)C2=O)cc1,37µM*,.,2,i,-9%,3%
COc1ccc(N(C)C(=O)c2cn(CC(C)C)c(=O)c3cc(OC)c(OC)cc23)c(OC)c1,2%,-15%,-1,i,7.1µM*,0%
Cc1cc(NC(=O)c2ccc3c(c2)OCCO3)no1,6%,11µM*,-4,i,-24%,-2%
CCCCC(=O)N(C)c1c(C)nc2ccc(C(=O)N3CCCCC3)cn12,.,5%,0,i,6%,14%
Cc1ccc2cc(C(c3nnnn3C3CCCC3)N(Cc3ccco3)Cc3cccs3)c(=O)[nH]c2c1 (configuration not stated),2%,2%,-2,i,-12%,-19%
Cc1cccc(Nc2nnc(SC/C(O)=C(\C#N)c3nc4ccccc4[nH]3)s2)c1C,1%,7%,-2,i,4%,?
CCS(=O)(=O)c1ncc(Cl)c(C(=O)Nc2ccccc2)n1,-6%,11µM*,-12,14µM*,18µM*,10µM*
CCOC(=O)C1CCCN(C(=O)c2c(C)nn(-c3ccc(F)cc3)c2-n2cccc2)C1 (configuration not stated),-1%,2%,1,i,7%,11%
CN[C@H]1CCc2cc(OC)c(OC)c(OC)c2-c2ccc(N(C)CC(OC)OC)c(=O)cc21,2%,.,8,14µM*,-8%,?
COCCOC(=O)c1[nH]c2c(c1C)C(=O)CC(c1ccco1)C2 (configuration not stated),-11%,10%,0,?,-15%,?
COc1ccc(OC)c(NC(=O)C2CCCN2C(=O)C2CCC(C)CC2)c1 (configuration not stated),6%,-7%,3,?,-36%,-16%
Cn1c(-c2ccccc2)cc(=O)cc1-c1ccccc1,-5%,.,-17,i,-1%,22%
CC(=O)N(C)c1ccc(OCC(O)Cn2c3ccc(Cl)cc3c3cc(Cl)ccc32)cc1 (configuration not stated),7%,?,-1,?,14µM*,?
CC(=O)c1ccc(N(C(=O)CNC(=O)c2ccco2)C(C(=O)NC2CCCC2)c2ccco2)cc1 (configuration not stated),-6%,-20%,-8,i,-19%,-7%
Cc1cc(NCc2ccccn2)n2nc(C)c(-c3ccc(Cl)cc3)c2n1,-7%,?,-2,i,14µM*,?
Cc1ccccc1OCC(=O)NC(=S)Nc1ccc(N2CCCC2)cc1,-4%,-10%,-5,i,-7%,-2%
COC(=O)C(C)Oc1ccc2c(=O)c(-c3ccc(Cl)cc3)coc2c1 (configuration not stated),.,.,-5,.,.,.
O=C(C[n+]1c2ccccc2cc2ccccc21)c1ccc(F)cc1,.,.,-45*,.,-28%,-2%
O=C(N/N=C/c1cc(Br)cs1)c1cccc(Br)c1,.,.,9,.,.,.
